# Screening data: PubChem BioAssay, National Center for Advancing Translational Sciences (NCATS)
# The list is not random: actives were taken first. Their share in the collection is about 19%.
# TDP1 cell noCPT = qHTS for Inhibitors of human tyrosyl-DNA phosphodiesterase 1 (TDP1): qHTS in cells in absence of CPT. DT40 Tdp1-/- hTDP1 cells, no CPT, ATP luminescence, 48 h. Potency, µM (titrated, usually from 46.2 µM), without a hit: at the top dose activity change, negative = growth inhibition, most hits filed as inhibitors. 15% of 420,000 active. AID 686978, 2013; also: potency is read from the fitted curve at half-maximal effect; nearly all actives have a fitted effect of over 55% in size
#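 Camptothecin absent (DMSO only). Human TDP1-complemented DT40 knockout cells, 400 cells/well, 37 °C for minimum 48 hr; ATP measured via CellTiter-Glo, 30 min dark incubation, luminescence.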
# HT1080NT lethal = kills 2HG-producing HT-1080-NT fibrosarcoma cells | AID 686970 | HT-1080-NT fibrosarcoma viability, CellTiter-Glo ATP luminescence, 48 h | 1.6% of 360,000 active | Potency, µM (top dose mostly 46.1 µM), for the others: at the highest dose activity, negative = less viability, actives largely listed as cytotoxic;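 also: NT is the 2HG producing partner of a matched IDH1 knockdown line; potency is read from the fitted curve at half-maximal effect; 0% = DMSO-treated cells and -100% = media-only wells without cells; nearly all actives have a fitted effect of over 55% in size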
#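 Read-out is CellTiter-Glo luminescence after 10 minutes at room temperature, following 48 hours' compound treatment of HT-1080-NT cells (750 cells/well, RPMI, 5% FBS, 37 degrees C).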
# DT40 TDP1 CPT = DT40-hTDP1 cell growth loss with CPT; chicken DT40 Tdp1-/-;hTDP1 cells + 20 nM CPT, ATP luminescence, 48 h; Potency, µM (series often up to 46.2 µM), for the others: at the top dose activity change, negative = growth inhibition, actives largely listed as inhibitors; 12% of 420,000 active; also: potency is read from the fitted curve at half-maximal effect; nearly all actives have a fitted effect of over 55% in size
#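 Cell growth measured by CellTiter-Glo luminescence after a minimum 48 h, 37 C compound exposure with 20 nM CPT in Tdp1-knockout DT40 cells stably expressing hTDP1, seeded 400/well; qHTS titration format.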
# HT1080 IDH1KD tx = toxicity to HT-1080 IDH1 knockdown cells (counter line); HT-1080 IDH1 knockdown viability, ATP luminescence, 48 h; AID 686971; Potency, µM (top dose mostly 46.1 µM), for the others: at the highest dose activity, negative = toxicity, actives largely listed as cytotoxic; 2% of 360,000 active;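 also: potency is read from the fitted curve at half-maximal effect; 0% = DMSO wells and -100% = cell-free medium wells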
#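 Assay cells: HT-1080 with IDH1 knockdown, 750 per well, RPMI/5% FBS. Exposure: 48 h at 37 °C following 2 h pre-incubation. Read: CellTiter-Glo luminescence; fitted concentration-response, curve class assigned.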
# IL1B secr inh = inhibitors of inflammasome signaling (IL-1 beta secretion); 4.7% of 360,000 active; THP-1 LPS/ATP IL-1B secretion, AlphaLISA, 16 h; stronger effect = lower value; AID 743279; activity change, % at 57.5 µM; in the data active = activity change below about -50%; inconclusive = mostly about -30% to -49%
#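 THP-1 cells pretreated 1 hr with compounds (up to 57.5 uM final), then stimulated with LPS (250 ng/mL final) plus ATP (1.25 mM final); secreted IL-1B measured by AlphaLISA after 16 hr, decreased signal indicating inhibition.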
# The depositor's hits bear a star; u = inconclusive; x = no result given; [ ] = remark or other dose. Unless noted, calls follow the shape of the dose curve; as a rule, active = well fitted curve in the direction sought with a large enough effect; inconclusive = small, poorly fitted or top-dose-only effect, or another doubt; inactive = no such curve, though single readings can be large; an effect the other way counts as inactive or inconclusive. Unless noted, % is scaled to controls: 0 for no effect and ±100 for the full control effect.
SMILES,TDP1 cell noCPT,HT1080NT lethal,DT40 TDP1 CPT,HT1080 IDH1KD tx,IL1B secr inh
Cc1ccc(CNc2nc3ccc(C)cc3n3cnnc23)cc1,u,-2.8%,-6.6%,5.1%,-6.8
O=C(N/N=C/c1ccc(O)cc1)NC12CC3CC(CC(C3)C1)C2,-28.4%,u,-0.5%,u,-73.7*
O=C(O)c1ccccn1,-0.5%,2.4%,10.5%,2.0%,10.1
CC(Oc1ccccc1Cl)C(=O)Nc1ccc(S(=O)(=O)Nc2nccs2)cc1 (centres undefined),-6.0%,-3.6%,-6.9%,-6.7%,-0.7
COc1ccc(C(=O)OC(C)C(=O)Nc2cc(C(F)(F)F)ccc2Cl)c(OC)c1OC (centres undefined),16.4µM*,-7.5%,5.8µM*,-22.0%,4.3
CCCc1nc2ccc(C)cn2c1Cc1ccccc1OC,20.6µM*,u,20.6µM*,18.4µM*,0.0
COc1ccc(C2NC(=O)NC(C)=C2C(=O)OC2CCCCC2)cc1 (centres undefined),u,-1.7%,18.4µM*,3.2%,-25.5
CCn1c(SCC(=O)N2CCCCCC2)nc2ccccc2c1=O,u,-7.6%,20.6µM*,2.7%,-10.6
O=C(Nc1ccc(S(=O)(=O)Nc2ccccc2)cc1)C1COc2ccccc2O1 (centres undefined),20.6µM*,u,16.4µM*,u,-69.1*
COc1ccccc1NC(=O)CSc1oc(-c2ccc(F)cc2)nc1S(=O)(=O)c1ccc(Br)cc1,13µM*,x,20.6µM*,x,x
Cc1nnsc1C(=O)NC1CCCc2c1cnn2-c1ccc(F)cc1F (centres undefined),5.8µM*,7.31µM*,6.51µM*,-14.7%,6.5
O=C(NC1CCCC1)c1cc2c(ccc3ccccc32)o1,20.6µM*,-13.0%,u,-11.6%,-7.7
CCN(CC)CCCNC(=O)CSc1c2c(nc3cc(Cl)ccc13)CCCC2,5.8µM*,23.1µM*,8.2µM*,23.1µM*,0.0
COc1ccc(-c2ccc(CN3C(C(C)C)C(=O)N(Cc4cn(Cc5ccco5)nn4)CCS3(=O)=O)cc2)cn1 (centres undefined),20.6µM*,-8.9%,18.4µM*,-3.2%,-24.6
O=C(CCS(=O)(=O)c1ccccc1)NCc1ccccc1,9.3%,-2.7%,-12.1%,-0.4%,-5.8
CS(=O)(=O)N1CCN(c2ccc(NC(=O)c3ccc(-c4ccc(Cl)cc4)o3)cc2)CC1,u,-28.8%,u,-13.9%,15.6
O=C(O)c1ccc(N/N=C/C(Br)=C/c2ccccc2)cc1,7.31µM*,-26.5%,5.8µM*,u,-13.7
COc1cc2c(cc1OC)C(COc1ccc3c(C)cc(=O)oc3c1)N(C(=O)c1ccc(C)c(C)c1)CC2 (centres undefined),16.4µM*,x,u,x,x
CNC(=O)CSc1cn(CC(=O)N(C(C)C)C(C)C)c2ccccc12,-8.3%,26.0%,0.6%,8.1%,4.1
COC(=O)c1c(C)oc2ccc(N(C(=O)c3ccncc3)S(=O)(=O)c3cc(C)c(C)cc3C)cc12,5.17µM*,x,10.3µM*,x,x
O=C(CN1c2cccc3cccc(c23)S1(=O)=O)NCc1ccccc1Cl,u,-9.8%,u,-2.7%,-2.5
Cc1ccc(C(=O)CN2C(=O)NC3(CCCCCC3)C2=O)c(C)c1,u,16.0%,-26.6%,10.8%,-12.8
N#CC1=C(N)OC2=C(CC/C2=C\c2ccccc2)C1c1ccccc1 (centres undefined),10.3µM*,-20.9%,13µM*,-20.9%,-21.9
Cc1nonc1CC(=O)N1CCCC(C(=O)c2ccc(Cl)cc2)C1 (centres undefined),u,-0.5%,u,12.4%,-20.3
CCn1c(SCC(=O)Nc2ccccc2N2CCCCC2)nc2c1c(=O)n(C)c(=O)n2C,16.4µM*,1.4%,18.4µM*,-3.1%,-6.7
SMILES,TDP1 cell noCPT,HT1080NT lethal,DT40 TDP1 CPT,HT1080 IDH1KD tx,IL1B secr inh
Cc1nonc1C(=O)N/N=C/c1cccc(O)c1,-16.7%,2.4%,-16.8%,-8.5%,-2.1
Cc1ccc(C(=O)Nc2cccc(C(=O)O)c2)cc1S(=O)(=O)N1CCOCC1,-0.6%,6.2%,7.8%,0.0%,10.3
COc1ccc(OC)c(NC(=O)CCCN2C(=S)NC(C)(C)CC2C)c1 (centres undefined),-29.8%,-3.7%,-9.2%,-7.4%,2.1
CON(C)c1nc(OCCNC(=O)COc2ccc(Cl)cc2C)nc(N(C)C)n1,8.2µM*,-1.5%,8.2µM*,-13.3%,-2.4
NS(=O)(=O)c1cc2c(cc1Cl)N[C@@H]([C@@H]1C[C@@H]3C=C[C@H]1C3)NS2(=O)=O,-3.3%,x,4.7%,x,x
COc1ccc(-c2nnc(Sc3nc4ccccc4o3)c3ccccc23)cc1,20µM*,u,u,u,-101.4*
CCOC(=O)C1=C(c2ccccc2)N=c2s/c(=C\c3cccc(O)c3)c(=O)n2C1c1cccs1 (centres undefined),25.9µM*,u,u,u,-75.0*
CC(=O)CC/C=C(\C)CC/C=C(\C)CC/C=C(\C)CCC=C(C)C,-16.5%,x,-13.0%,x,x
O=C(C1CCN(S(=O)(=O)N2CCOCC2)CC1)N1CCN(Cc2ccccc2)CC1,1.8%,9.4%,1.9%,9.4%,-7.0
Cc1ccc(S(=O)(=O)NCC(=O)N/N=C/c2ccc(Cl)cc2Cl)cc1,-3.5%,15.6%,5.5%,3.7%,u
CNC(=O)C1CCC(=O)N1Cc1ccccc1Cl (centres undefined),-2.4%,5.0%,-3.3%,4.8%,6.5
CC(=O)NC(c1ccc(C)cc1)c1cc([N+](=O)[O-])c2cccnc2c1O (centres undefined),14.6µM*,u,5.8µM*,u,118.7
O=C(CNC(=O)c1ccc(Cl)cc1Cl)OCn1nnc2ccccc2c1=O,u,10.8%,u,-0.9%,-3.4
COc1ccc(Cn2c(=O)[nH]c3cc(C(=O)N4CCN(Cc5ccccc5)CC4)ccc3c2=O)cc1,18.4µM*,-29.0%,16.4µM*,u,-8.4
CC(=O)Nc1ccc2c(c1)C(N1CC3CCC(CC3)C1)c1ccccc1-2 (centres undefined),-21.2%,-19.8%,u,u,u
Cc1cccc(N2CCN(C(=O)c3ccoc3C)CC2)c1C,u,-0.5%,u,0.5%,1.9
Cc1cc(C(=O)CSc2ccc(F)cc2)cc(C)c1OC(=S)N(C)C,u,-4.1%,u,-20.5%,-21.0
CCOC(=O)c1c(C)[nH]c(C)c1S(=O)(=O)NCC(=O)Nc1ccc(C)c(N(C)C)c1,-19.1%,x,-23.2%,x,x
Cc1ccc2cc(C#N)c(SCC(=O)N3CCCc4ccccc43)nc2c1,-4.1%,13.4%,13.2%,16.9%,0.0
CC1CCN(c2ccc(N3C(=O)C4CCCCC4C3=O)cc2[N+](=O)[O-])CC1 (centres undefined),-24.0%,9.9%,-5.8%,1.1%,-2.6
